# Assay outcomes from PubChem BioAssay.
# Compounds with a hit are over-represented: about 2.4% of the library has one in this group of screens.
# BRCT PPI red: qHTS Assay for Inhibitors of BRCT-Phosphoprotein Interaction (Red Fluorophore) | Breast cancer type 1 susceptibility protein (Homo sapiens), P38398 | BRCT-phosphopeptide binding, red fluorescence polarization | Potency, µM (titrated, usually from 76.9 µM), inactives show at the top dose activity change, negative = inhibition, usual class: inhibitors | 75,000 compounds, 0.03% hits; note: % is set by controls: 0 for no effect and ±100 for the full control effect
#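 Fluorescence polarization: 100 nM His-tagged BRCA1 BRCT with 100 nM TAMRA-labelled phospho-BACH1 decapeptide, phosphate buffer pH 7.3 with 150 mM NaCl, DTT, 0.01% Tween 20; 12 min RT. Binding inhibition seen as FP decrease.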
# BRCT PPI green: qHTS Assay for Inhibitors of BRCT-Phosphoprotein Interaction (Green Fluorophore). BRCA1 BRCT-phosphopeptide binding, green fluorescence polarization. Potency, µM (titrated, usually from 76.9 µM), for the others: at the top dose activity change, negative = inhibition, most hits filed as inhibitors. 75,000 compounds, 0.05% hits. AID 875, 2007;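 note: potency is the fitted concentration of half-maximal effect; plate controls were peptide without protein for full effect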
#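 Fluorescence polarization: His-tagged BRCT (~35 kDa BRCA1 C-terminus, 250 nM) bound to 100 nM fluorescein-labeled phosphorylated 10-aa BACH1 peptide, pH 7.3 phosphate buffer with DTT and Tween 20. Compounds incubated 12 min at room temperature; inhibition read as lowered polarization.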
# Tau filament bind: qHTS Assay for Tau Filament Binding. 71,000 compounds, 2% hits. Potency, µM (series often up to 57.1 µM), for inactives: top-dose activity change, negative = inhibition. recombinant tau filaments, thioflavin S fluorescence, 15 h; filaments grown with octadecylsulfate alongside compound;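 note: potency is the fitted concentration of half-maximal effect; % is set by controls: 0 for no effect and ±100 for the full control effect; actives lower thioflavin S fluorescence by blocking filaments or displacing dye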
#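 Read-out: ThS fluorescence, 450 nm excitation/510 nm emission; lower signal marks blocked filament formation or displaced dye. Tau at 1 uM with 30 uM ODS, 10 uM ThS, 5 mM DTT, 100 mM NaCl, 10 mM HEPES pH 7.4; 15 h, 37 C.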
# Pol III holo inh: qHTS Assay for Inhibitors of DNA Polymerase III Holoenzyme System | reconstituted DNA polymerase III holoenzyme replication, biochemical | Potency, µM (doses to about 57.1 µM), without a hit: at the top dose activity change, negative = inhibition | 71,000 compounds, 0.25% hits; note: potency is the fitted concentration of half-maximal effect; % is set by controls: 0 for no effect and ±100 for the full control effect
#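 Reconstituted *E. coli* holoenzyme (0.35 nM Pol III, 1 nM beta, 154 nM SSB, 2 nM primase) was preincubated with compound for 15 min at RT. Synthesis on 1.4 nM ssM13Gori ran 35 min, then was stopped with PicoGreen/EDTA and read as dsDNA fluorescence.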
# YjeE inh: qHTS Assay for Inhibitors of YjeE. 71,000 compounds, 0.05% hits. purified YjeE enzyme, qHTS inhibition assay. tRNA threonylcarbamoyladenosine biosynthesis protein TsaE (Escherichia coli (strain …. Potency, µM
#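 Fluorescence polarization of a BODIPY Texas Red–ADP probe (2 uM) bound to purified YjeE (10 uM) was read after 15 min room-temperature incubation with compounds. Loss of polarization marks inhibitors; ADP serves as titrated control.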
# Hsp90 Hop PPI: qHTS Assay for Disrupters of an Hsp90 Co-Chaperone Interaction; 71,000 compounds, 0.44% hits; AlphaScreen TPR2A-His6 binding biotin-Hsp90 C-terminal peptide; Potency, µM (doses to about 57 µM), without a hit: at the top dose activity change, negative = inhibition; Hsp90 C-terminal peptide / TPR2A (Hop) interaction, human; active = well fitted curve in either direction with a large enough effect; inconclusive = small, poorly fitted or top-dose-only effect, or another doubt; note: potency is the fitted concentration of half-maximal effect; % is set by controls: 0 for no effect and ±100 for the full control effect
# * hit, by the source's call; i = inactive; ? = inconclusive; . = no result given; [ ] = another dose, or the depositor's remark. Unless noted, calls come from the whole dose curve; as a rule, active = well fitted curve in the direction sought with a large enough effect; inconclusive = small, poorly fitted or top-dose-only effect, or another doubt; inactive = no such curve, though single readings can be large; an effect the other way counts as inactive or inconclusive.
SMILES,BRCT PPI red,BRCT PPI green,Tau filament bind,Pol III holo inh,YjeE inh,Hsp90 Hop PPI
Cc1occc1C(=O)Nc1ccc2ccccc2c1,1%,-1%,10µM*,-6%,i,-1%
COc1cccc(-c2nc(=S)c3c(n2Cc2ccco2)CCCC3)c1,2%,-1%,16µM*,-14%,i,-8%
CN(C)c1ccc(-c2ccc3ncnc(N4CCNCC4)c3c2)cc1,-2%,-1%,13µM*,-13%,i,-6%
CCN(CC)[C@@H](C)C(=O)N1c2ccccc2Sc2ccccc21,.,.,-7%,-4%,i,-3%
COc1ccc(-c2nc3c(c4c2CC(C)OC4)CN(CCC(C)C)CC3)cc1 (stereo unspecified),1%[15.4 µM],0%[15.4 µM],.,.,.,.
Cc1cccn2c(=O)c3cc(C(=O)NC(C)c4ccccc4)c(=N)n(CCCn4ccnc4)c3nc12 (stereo unspecified),0%,-1%,1.3µM*,-24%,i,-21%
OCC(O)CN1CCN(c2ccccc2)CC1 (stereo unspecified),-2%,-2%[3.08 µM],.,.,.,.
COc1ccc(NC(=O)N2CCCC3(CCN(C(=O)c4ccc(OC)cc4)CC3)C2)cc1,0%,-4%,-4%,1%,i,-5%
Cc1noc(C)c1C(=O)N1CCC2(CCCN(Cc3nccs3)C2)CC1,-1%,-2%,2%,-2%,i,6%
COC(c1ccccc1Br)C(C)/C=C/CCO (stereo unspecified),0%[15.4 µM],-3%[15.4 µM],.,.,.,.
Cc1cc(N)c2cc(NC(=O)Nc3ccc4nc(C)cc(N)c4c3)ccc2n1,0%[15.4 µM],9%[15.4 µM],247%[11.4 µM],4µM*,i,?
COc1ccc(NC(=O)c2oc3ccccc3c2NC(=O)C(C)(C)C)cc1,0%,1%,13µM*,-4%,i,6%
CCC(C)(C)C,3%,-2%,-6%,-1%,i,1%
CC(C)CN(C(=O)c1ccc(=O)n(C)n1)c1nc2ccccc2s1,1%,-1%,25µM*,0%,i,?
c1nc(N2CCNCC2)c2cc(-c3ccc4c(c3)OCO4)ccc2n1,1%,1%,-5%,6%,i,-4%
O=C(/C=C\c1ccc(O)c(O)c1)OCCc1ccccc1,-4%,-1%,7%,-2%,i,?
CCNc1ncc2nc(-c3cn(C)c4ccccc34)c(=O)n(C[C@H]3CCCO3)c2n1,0%,-1%,147%,3%,i,0%
CN(C)c1ccc(-c2ccc3ncnc(NCc4ccccc4)c3c2)cc1,-2%,-4%,2.5µM*,-10%,i,-18%
CCN1c2ccccc2NC2N=C(OC)C(c3ccccc3)C21 (stereo unspecified),0%,-1%,32µM*,0%,i,-20%
